{
  "source": "PubChem BioAssay AID748",
  "about": "(Sanford-Burnham Center for Chemical Genomics, 2007)",
  "note": "In all, about 96,000 compounds went through this assay and about 100 (0.1%) were called active. Many of the other results were omitted from the sample, so actives are more common in it than they were. Potency and affinity values are given separately. A number with no mark means an inactive call.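 The calls were made as follows: active = displacement above 50% at 20 µM plus a fluorescence interference ratio under 1.5; inactive = the rest.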",
  "data": [
    {"target": "Bcl-2-like protein 10 (Homo sapiens) (UniProt Q9HD36)", "assay": "displacers of TR3 peptide from Bcl-B, primary screen, selectivity assay for Bfl-1 inhibitor project, biochemical, fluorescence polarization, FITC-TR3 peptide (AID 748);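 also: plate controls were wells without compound for no effect and wells lacking Bcl-B protein for full effect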", "conditions": "FP displacement of FITC-TR3 peptide from Bcl-B; at 20 µM; hits give high values", "values": [
      {"compound": "ClC1=CCC2CN(CCN3CCCCC3)CC2C1", "note": "(stereo not given)", "displacement": "67.7% (active)"},
      {"compound": "O=C1OCCN1P(=O)(c1ccccc1)c1ccccc1", "displacement": "-1.2%"},
      {"compound": "COc1ccc(C(=O)C2(C)N(O)C(C)C(c3cccs3)=[N+]2[O-])cc1", "note": "(stereo not given)", "displacement": "-5.6%"},
      {"compound": "CCC(=NCC1CCCO1)c1c(O)n(-c2ccc(Cl)cc2)c(=O)[nH]c1=O", "note": "(stereo not given)", "displacement": "-1.5%"},
      {"compound": "O=c1cccc2n1CC1CC2CN(C(c2ccccc2)c2sc3ncnn3c2O)C1", "note": "(stereo not given)", "displacement": "-0.3%"}
    ]}
  ]
}
